Records with an inconclusive call do not appear. Some compounds were tested as several samples or in several runs, with calls that do not always agree. Activity calls are given as the source filed them. How the source made its calls, unless noted: active means hit-call score of the fitted dose curve at least 0.9, where 1 is the maximum; inactive means score below 0.9.

System in the first assay: not listed separately
Description: CCTE_Shafer_MEA_dev_per_burst_spike_percent: CCTE's Neural Network Formation Assay for Percent of Spikes in a Burst, Shafer Lab (AID 2284032). An outline of the steps: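 Rat primary cortical neurons on 16-electrode MEA wells, dosed from plating day 0 for 12 days with renewal on DIV 5 and 9; spikes-in-bursts percentage averaged over bursting electrodes, collapsed as AUC across days 5, 7, 9, 12; loss direction versus DMSO.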
Take `O=C(O)C(F)(F)C(F)(F)C(F)(F)C(F)(F)C(F)(F)C(F)(F)C(F)(F)C(F)(F)C(F)(F)C(F)F`: the call was inactive.
For the compound `O=C(O)C(F)(F)C(F)(F)C(F)(F)C(F)(F)C(F)(F)C(F)(F)C(F)(F)C(F)(F)Cl`, the outcome was inactive.
On the same count and under the same terms, under `OCC(F)(F)C(F)(F)C(F)(F)F` stands “inactive”.
Same read-out and setting: under `O=C(O)C(F)(F)C(F)(F)C(F)(F)F` stands “inactive”.
Still for that read-out and setting: under `COC(=O)CCC(F)(F)C(F)(F)C(F)(F)C(F)(F)F` stands “inactive”.
Regarding `OCC(F)(F)C(F)(F)C(F)(F)C(F)(F)C(F)(F)C(F)F`, the call was inactive.
Same read-out and setting: for `OCCCC(F)(F)C(F)(F)C(F)(F)F` the value was “inactive”; for `Cc1ccc(S(=O)(=O)OCC(F)(F)C(F)(F)C(F)(F)C(F)(F)C(F)(F)C(F)F)cc1`, “inactive”.
On the same count and under the same terms, for `O=P(O)(O)OCCC(F)(F)C(F)(F)C(F)(F)C(F)(F)C(F)(F)C(F)(F)F` the value was “inactive”.
Same read-out and setting: for `NC(=O)C(F)(F)C(F)(F)C(F)(F)C(F)(F)F` the value was “inactive”.

The next assay concerns the target Estrogen receptor (Homo sapiens) (UniProt P03372). Briefly: CCTE_Deisenroth_AIME_384WELL_LUC_Inactive: CCTE's 384-well Estrogen Receptor Transactivation Assay without AIME metabolic competence (ERTA luciferase; metabolism negative), Deisenroth Lab (AID 2284038; active means hit-call score of the fitted dose curve at least 0.9, where 1 is the maximum;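 further: VM7Luc4E2 breast cells given medium preincubated 2 h with S9-free microspheres; hits raise estrogen receptor luciferase signal so potencies reflect agonists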). An outline of the steps: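 Metabolism-negative mode: chemicals (10-point, 0.002–200 uM) held 2 h with alginate-water microspheres, then conditioned medium applied to VM7Luc4E2 cells for 24 h. Luciferase induction referenced to 17beta-estradiol.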
As a reminder, the AC50 is the concentration at which the activity in the assay is half-maximal. Regarding `C(=C(c1ccccc1)c1ccccc1)c1ccccc1`, the AC50 is 9.48 µM (active).
For `CNC(=S)NC`, the compound was called inactive.
On the same count and under the same terms, under `CCCCCCC(C)OC(=O)CCCCC(=O)OC(C)CCCCCC` (stereo not given) stands “inactive”.

System in another assay: not listed separately
Description: CCTE_Deisenroth_AIME_384WELL_CTox_Inactive: Cytotoxicity Assessment (CTOX) in CCTE's 384-well Estrogen Receptor Transactivation Assay without AIME metabolic competence (metabolism negative), Deisenroth Lab (AID 2284039; active means hit-call score of the fitted dose curve at least 0.9, where 1 is the maximum;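 further: cell viability via live-cell protease substrate cleaved to fluorescent probe; cells exposed 24 h to medium preincubated 2 h with alginate-water beads without S9; loss of fluorescence signal means loss of viability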). The protocol:
CCTE_Deisenroth_AIME_384WELL (AIME metabolism assay) is a cell-based, single-readout assay that uses VM7Luc4E2, a human mammary gland/breast cell line, with measurements taken at 24 hour after chemical dosing in a 384-well plate.CCTE_Deisenroth_AIME_384WELL_CTox_Inactive is one of four assay components measured or calculated from the CCTE_Deisenroth_AIME_384WELL assay. It is designed to make measurements of a protease substrate, a type of viability indicator, as detected with substrate cleavage to a fluorescent probe in living cells.CCTE_Deisenroth_AIME_384WELL_CTox_Inactive is a component of the CCTE_Deisenroth_AIME_384WELL assay that measures the effect of retroftting the VM7Luc ERTA assay with the Alginate Immobolization of Metabolic Enzymes (AIME) metabolism method. AIME is optimized to impart phase I hepatic metabolism using phenobarbital/beta-naphthoflavone induced hepatic S9 from male Sprague Dawley rats. Parent chemicals are incubated for 2 hours in the AIME assay prior to transfer to the VM7Luc ERTA assay plate. […] This endpoint evaluates cytotoxicity in metabolism negative mode. Using a type of flourescent probe in VM7Luc cells, loss-of-signal activity can be used to understand loss of viability. This assay endpoint, CCTE_Deisenroth_AIME_384WELL_CTox_Inactive, was analyzed with bidirectional fitting in the ERTA assay.
The AIME procedure consists of a preparative "pre-stamping" step using a barium chloride/poly-L-lysine (PLL) solution followed by "stamping" the lid in alginate-hepatic S9 (metabolism positive) or alginate-water (metabolism negative) to form microspheres. Once stamping is completed, the AIME lids are placed in duplicate microplates (metabolism positive or negative) containing chemical solutions and incubated for two hours to facilitate metabolic reactions. The conditioned medium, containing parent chemical or metabolites, is then transferred to the cell-based VM7Luc Estrogen Receptor Transactivation Assay (ERTA) for 24 hours. A typical experimental design tests a 10-point concentration series (0.002 - 200 uM) for 8 compounds (96-well format)1 or 32 compounds (384-well format)2 in single technical replicate. AIME assay controls include trans-stilbene (bioactivated control) and ethylparaben (bioinactivated control). ERTA assay plate controls include 17-beta estradiol (positive control) and DMSO (solvent control). Experiments typically comprise a minimum of four experimental replicates (n=4).
As to `C(=C(c1ccccc1)c1ccccc1)c1ccccc1`, the call was inactive.
Take `CCN(Cc1cccc(S(=O)(=O)O)c1)c1ccc(C(=C2C=CC(=[N+](CC)Cc3cccc(S(=O)(=O)O)c3)C=C2)c2ccc(O)cc2S(=O)(=O)[O-])cc1`: the AC50 was 100 µM (active).
`CNC(=S)NC`: the outcome was inactive.
`CC/C=C\CCOC(C)=O`: the result was inactive.
Still for that read-out and setting: under `CCCCCCC(C)OC(=O)CCCCC(=O)OC(C)CCCCCC` (stereo not given) stands “inactive”.

System in the next assay: not listed separately
Description: CCTE_Shafer_MEA_dev_active_electrodes_number: CCTE's Neural Network Formation Assay for Number of Active Electrodes, Shafer Lab (AID 2284040; active means hit-call score of the fitted dose curve at least 0.9, where 1 is the maximum;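 on AC50: potency for loss of active electrodes versus DMSO so lower counts are hits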). The procedure, abridged: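 Primary rat cortical neurons on 16-electrode MEA wells, exposed from day 0 through day 12 with compound renewed at DIV 5 and 9 feeds. Active electrodes (mean firing ≥5 spikes/min) counted at DIV 5, 7, 9, 12; trapezoidal AUC across days, loss-of-signal versus DMSO.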
With `FC(F)(F)C(F)(F)CNCC(F)(F)C(F)(F)F`, the call was inactive.
With `O=S(=O)(OCCOC(F)(F)F)C(F)(F)F`, the compound was called inactive.
Consider `FC(F)(F)C(F)(F)C(F)(F)C(F)(F)C(F)(F)CCI`, for which the AC50 is 15 µM (active).
The same measure, in the same setting: under `CC(C)(C)C(=O)CC(=O)C(F)(F)C(F)(F)C(F)(F)F` stands 25.2 µM (active).
Still for that read-out and setting: for `C=CC(=O)OCC(F)(F)C(F)(F)C(F)(F)C(F)(F)COC(=O)C=C` the value was 4.2 µM (active).
Regarding `N=C(N)C(F)(F)C(F)(F)C(F)(F)C(F)(F)C(F)(F)C(F)(F)C(F)(F)F`, the compound was classed as inactive.
For `O=S(=O)(OCC(F)F)C(F)(F)F`, the compound was called inactive.
Same read-out and setting: under `O=C(O)C=C(C(F)(F)F)C(F)(F)F` stands “inactive”.
Still for that read-out and setting: under `OC[C@@H](O)[C@@H](O)[C@H](O)[C@@H](O)CO` stands “inactive”.
For the compound `CC(CCl)OP(=O)(OC(C)CCl)OC(C)CCl` (stereo not given), the AC50 is 50 µM (active) and the result was inactive.
Regarding `OCC(F)(F)C(F)(F)C(F)(F)C(F)F`, the outcome was inactive.
As to `O=C(O)C(F)(F)C(F)(F)C(F)F`, the compound was classed as inactive.
The same measure, in the same setting: under `O=C(O)C(F)(F)C(F)(F)C(F)(F)C(F)(F)C(F)(F)C(F)(F)C(F)(F)C(F)(F)Cl` stands “inactive”; under `OCC(F)(F)C(F)(F)C(F)(F)F`, “inactive”; under `O=C(O)C(F)(F)C(F)(F)C(F)(F)F`, “inactive”.
Still for that read-out and setting: under `OCC(F)(F)C(F)(F)C(F)(F)C(F)(F)C(F)(F)C(F)F` stands “inactive”; under `OCCCC(F)(F)C(F)(F)C(F)(F)F`, “inactive”.
For `O=P(O)(O)OCCC(F)(F)C(F)(F)C(F)(F)C(F)(F)C(F)(F)C(F)(F)F`, the result was inactive.

The target of another assay is Estrogen receptor (Homo sapiens) (UniProt P03372). Description: CCTE_Deisenroth_AIME_384WELL_LUC_Shift: CCTE's 384-well Estrogen Receptor Transactivation Assay with AIME metabolic competence data shift (ERTA luciferase; difference in metabolism positive and negative), Deisenroth Lab (AID 2284041).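 Further: shift is response with S9 minus without S9 so positive means metabolism raised ER signal.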 An outline of the steps: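 Test chemicals (0.002–200 uM, 10-point) were pre-incubated 2 h with alginate microspheres containing phenobarbital/beta-naphthoflavone-induced male Sprague Dawley rat liver S9 or water, then medium was transferred to VM7Luc4E2 cells for 24 h luciferase readout; shift = S9-positive minus S9-negative normalized response.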
Sequence of Estrogen receptor (Homo sapiens) (P03372 whole entry, looked up): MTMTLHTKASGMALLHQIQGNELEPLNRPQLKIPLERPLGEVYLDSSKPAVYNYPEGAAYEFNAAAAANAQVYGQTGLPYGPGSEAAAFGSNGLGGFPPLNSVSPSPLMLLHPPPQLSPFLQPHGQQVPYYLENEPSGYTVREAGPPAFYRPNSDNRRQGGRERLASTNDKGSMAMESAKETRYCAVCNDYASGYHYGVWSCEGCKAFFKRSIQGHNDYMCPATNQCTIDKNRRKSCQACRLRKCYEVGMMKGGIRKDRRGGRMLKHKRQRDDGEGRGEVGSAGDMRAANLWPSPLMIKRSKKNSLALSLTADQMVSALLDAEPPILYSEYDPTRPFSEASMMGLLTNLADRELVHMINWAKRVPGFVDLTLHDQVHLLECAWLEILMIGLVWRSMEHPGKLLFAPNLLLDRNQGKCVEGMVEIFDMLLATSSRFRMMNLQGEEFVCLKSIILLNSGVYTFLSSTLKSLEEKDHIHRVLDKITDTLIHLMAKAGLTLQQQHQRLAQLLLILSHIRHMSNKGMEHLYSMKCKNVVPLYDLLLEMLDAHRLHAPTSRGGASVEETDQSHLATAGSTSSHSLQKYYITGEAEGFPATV
Regarding `C(=C(c1ccccc1)c1ccccc1)c1ccccc1`, the AC50 was 0.869 µM (active).
Take `CCN(Cc1cccc(S(=O)(=O)O)c1)c1ccc(C(=C2C=CC(=[N+](CC)Cc3cccc(S(=O)(=O)O)c3)C=C2)c2ccc(O)cc2S(=O)(=O)[O-])cc1`: the outcome was inactive.
The same measure, in the same setting: under `CNC(=S)NC` stands “inactive”; under `CC/C=C\CCOC(C)=O`, “inactive”.
On the same count and under the same terms, under `CCCCCCC(C)OC(=O)CCCCC(=O)OC(C)CCCCCC` (stereo not given) stands “inactive”.

System in the next assay: not listed separately
Briefly: CCTE_Shafer_MEA_dev_burst_rate: CCTE's Neural Network Formation Assay for Burst Rate, Shafer Lab (AID 2284042).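 On AC50: potency for loss of burst rate below DMSO control.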 An outline of the steps:
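Rat primary cortical cultures on PEI/laminin MEA; compound from plating, re-dosed at DIV 5, 9 media change. Single-electrode bursts/recording length, well mean of active electrodes; AUC over DIV 5–12 recordings; loss-of-signal vs DMSO.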
Take `FC(F)(F)C(F)(F)CNCC(F)(F)C(F)(F)F`: the compound was classed as inactive.
Same read-out and setting: for `O=S(=O)(OCCOC(F)(F)F)C(F)(F)F` the value was “inactive”; for `FC(F)(F)C(F)(F)C(F)(F)C(F)(F)C(F)(F)CCI`, “inactive”.
In the case of `CC(C)(C)C(=O)CC(=O)C(F)(F)C(F)(F)C(F)(F)F`, the compound was called inactive.
Turning to `FC(F)(F)C(F)(F)C(F)(F)C(F)(F)C(F)(F)C(F)(F)CC1CO1` (stereo not given), the compound was called inactive.
With `C=CC(=O)OCC(F)(F)C(F)(F)C(F)(F)C(F)(F)COC(=O)C=C`, the AC50 was 4.18 µM (active).
Turning to `N=C(N)C(F)(F)C(F)(F)C(F)(F)C(F)(F)C(F)(F)C(F)(F)C(F)(F)F`, the call was inactive.
On the same count and under the same terms, for `O=S(=O)(OCC(F)F)C(F)(F)F` the value was “inactive”; for `O=C(O)C=C(C(F)(F)F)C(F)(F)F`, “inactive”.
The same measure, in the same setting: for `OC[C@@H](O)[C@@H](O)[C@H](O)[C@@H](O)CO` the value was “inactive”; for `CC(CCl)OP(=O)(OC(C)CCl)OC(C)CCl` (stereo not given), “inactive”; for `OCC(F)(F)C(F)(F)C(F)(F)C(F)F`, “inactive”.
Regarding `O=C(O)C(F)(F)C(F)(F)C(F)F`, the outcome was inactive.
The same measure, in the same setting: for `O=C(O)C(F)(F)C(F)(F)C(F)(F)C(F)(F)C(F)(F)C(F)(F)C(F)(F)C(F)(F)C(F)(F)C(F)F` the value was “inactive”; for `O=C(O)C(F)(F)C(F)(F)C(F)(F)C(F)(F)C(F)(F)C(F)(F)C(F)(F)C(F)(F)Cl`, “inactive”; for `OCC(F)(F)C(F)(F)C(F)(F)F`, “inactive”.
The same measure, in the same setting: for `O=C(O)C(F)(F)C(F)(F)C(F)(F)F` the value was “inactive”; for `COC(=O)CCC(F)(F)C(F)(F)C(F)(F)C(F)(F)F`, “inactive”; for `OCC(F)(F)C(F)(F)C(F)(F)C(F)(F)C(F)(F)C(F)F`, “inactive”.
For the compound `OCCCC(F)(F)C(F)(F)C(F)(F)F`, the compound was classed as inactive.
The same measure, in the same setting: under `Cc1ccc(S(=O)(=O)OCC(F)(F)C(F)(F)C(F)(F)C(F)(F)C(F)(F)C(F)F)cc1` stands “inactive”.
Regarding `O=P(O)(O)OCCC(F)(F)C(F)(F)C(F)(F)C(F)(F)C(F)(F)C(F)(F)F`, the result was inactive.
On the same count and under the same terms, for `NC(=O)C(F)(F)C(F)(F)C(F)(F)C(F)(F)F` the value was “inactive”.

(Values after PubChem BioAssay (EPA / NIEHS).)
